Experiment [1] can be described thus: qHTS assay to identify small molecule antagonists of the retinoid acid receptor (RAR) signaling pathway - cell viability counter screen (AID 1159551). Further: nearly all actives have a fitted effect of over 35% in size. As to conditions: C3RL4 cells viability, ATP luminescence (CellTiter-Glo), 6 h; series mostly up to 92.4 µM. In outline: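 Retinol-stimulated (1 uM final) C3RL4 cells, compound 6 h, 37 C; readout CellTiter-Glo luminescence (ATP) after 30 min RT incubation.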
On the technique in general: qHTS replaces the single test concentration by a dilution series.

The nature of experiment [2]: qHTS assay to identify small molecule antagonists of the retinoic acid receptor (RAR) signaling pathway (AID 1159552; further: nearly all actives have a fitted effect of over 50% in size). As to conditions: C3RL4 RARE luciferase reporter, retinol-stimulated, 6 h; series mostly up to 92.4 µM. A digest of the protocol:
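Luminescent RARE reporter read-out in C3RL4 cells: 6 hr co-treatment at 37 C of test compounds with retinol at 1 uM final. Cells plated overnight beforehand; luciferase reagent incubated 30 min at room temperature before reading.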

Experiment [3] can be described thus: qHTS assay to identify small molecule antagonists of the estrogen related receptor (ERR) signaling pathway from Tox21 library - cell viability counter screen (AID 1224834). Further: nearly all actives have a fitted effect of over 30% in size. Further: potency means the concentration at half of the fitted maximal effect. As to conditions: ERR reporter cells viability, CellTiter-Fluor, 17.5 h; series mostly up to 92.4 µM. In outline:
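After 17.5 h of compound exposure at 37 C, ERR cells are incubated with CellTiter-Fluor for 30 min and fluorescence intensity serves as the viability measure.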

Experiment [4] can be described thus: qHTS assay to identify small molecule antagonists of the estrogen related receptor signaling pathway with the pleiotropic PPARgamma coactivator (PGC) cell viability counter screen (AID 1224822). The following applies: ERR/PGC reporter cell line viability counter screen; series mostly up to 46.1 µM. A digest of the protocol:
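PGC/ERR cells were plated at 2,000 per well and allowed 6 h to settle before compound addition. Following 17.5 h at 37 C, CellTiter-Fluor reagent was added and fluorescence was read 30 min later.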

Molecules are shown by their SMILES. Several values for one entry are separate records, joined by “and”; a condition that tells them apart may be missing. Equal values may be shown once. Results filed as inconclusive are left out. More than one record can exist for a structure, and the calls need not agree. Activity calls are given as the source filed them. The call rests on the fitted dose curve; in most records, active means well fitted curve in the direction sought with a large enough effect in the repeat runs; inconclusive means weak or mixed curves; inactive means no such curve, though single readings can be large; an effect the other way counts as inactive or inconclusive.

Take `OCc1ccc(Cl)cc1Cl`: the Potency result in experiment [1], in experiment [2] and in experiment [3] was “inactive” throughout.

As for `O=[N+]([O-])c1ccccc1C(F)(F)F`, the Potency result in experiment [1], in experiment [2] and in experiment [3] was “inactive” in each case.

Regarding `CCCOCC(C)O` (stereo not given), the Potency entry in experiment [1], in experiment [2] and in experiment [3] was “inactive” throughout.

Take `CC(C)(C)NC[C@H](O)COc1nsnc1N1CCOCC1`: the Potency entry in experiment [1] and in experiment [3] was “inactive” in each case.

On to `O=c1c(O)c(-c2ccc(O)c(O)c2)oc2cc(O)cc(O)c12`, for which the Potency entry in experiment [1] and in experiment [4] was “inactive” throughout. Also, the Potency in experiment [3] was 43.6 µM (active) and 27.3 µM (active) and inactive.

On to `Cc1ccc(Cl)cc1`, for which the Potency result in experiment [1] and in experiment [3] was “inactive” in each case.

For the compound `CCCCCCCC(=O)O`, the Potency result in experiment [1] and in experiment [3] was “inactive” throughout.

On to `O=C1O[C@H]([C@H](O)CO)C(O)=C1O`, for which the Potency result in experiment [1] and in experiment [3] was “inactive” in each case.

Take `CCCCCCCCC(=O)O`: the Potency entry in experiment [1], in experiment [2] and in experiment [3] was “inactive” each time.

As to `CC(C)(CO)CO`, the Potency entry in experiment [1] and in experiment [3] was “inactive” in each case.

These data come from PubChem BioAssay (Tox21).
